Methyltransferases = Primary Screen for Target Class Profiling of Small Molecule Inhibitors of Methyltransferases | AID 1745853, 2022 | purified enzyme, MTase-Glo SAH luminescence; active compounds read low | calls only at 40 µM | 25,000 tested, 3.9% active; call rule not given here
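Each enzyme was reacted with SAM and its substrate, with compounds tested once at 40 uM; SAH formed was read by MTase-Glo luminescence.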
MTase-Glo counter = counter-screen for methyltransferase inhibitors: coupling enzymes without methyltransferase; 180 tested, 6% active; MTase-Glo coupled enzymes, SAH conversion luminescence, no MTase; Potency, µM (titrated, usually from 57.3 µM), for inactives: top-dose activity change, negative = inhibition, hits mostly inhibitors; shares compounds with Methyltransferases; active = well fitted inhibition curve with a large enough effect; note: potency is the fitted concentration of half-maximal effect
An asterisk follows results filed as active; i = inactive; + = active, no number; [ ] = dose if it differs, or a comment. Only a selection was taken, and hits are over-represented in it overall. % is set by controls: 0 for no effect and ±100 for the full control effect.

SMILES | Methyltransferases | others
COc1ccc(-c2nnc3n(Cc4ccc(F)cc4)c(=O)c4ccccc4n23)cc1 | i
CCCn1c(=O)c2ccc(C(=O)NC(C)C)cc2n2c(=O)n(CC(=O)Nc3ccccc3F)nc12 | i
CCc1ccc(-c2cc3n(n2)CC(C)(C(=O)NC2CCCCC2)N(Cc2ccco2)C3=O)cc1 (stereo not given) | i
O=C(Cc1c[nH]c2ccccc12)NCCc1c[nH]c2ccc(Cl)cc12 | i
COc1ccc(C(=O)Nc2ccc3c(c2)CN(CCc2ccccc2)C(=O)C(C)O3)cc1OC (stereo not given) | i
c1ccc(CNc2cc(-c3cc(N4CCCCC4)ncn3)c3cc[nH]c3n2)nc1 | + | MTase-Glo counter=-9%
Clc1ncoc1-c1c[nH]c2ccccc12 | i
O=C(c1ccc2c(=O)nc3c(-c4ccc(Cl)cc4)n[nH]n3c2c1)N1CCN(c2ccccc2)CC1 | i
Cc1cn(-c2cc(NC(=O)c3ccc(C)c(Nc4nccc(-c5cnccn5)n4)c3)cc(C(F)(F)F)c2)cn1 | i
CCCCN1C(=O)c2cc(C(=O)Nc3ccccc3CC)nn2CC1(C)C(=O)NC1CCCC1 (stereo not given) | i
COc1ccc(N2CCN(C(=O)c3ccc(Nc4nc5ccccc5n5nnnc45)cc3)CC2)cc1 | i
O=C(Nc1ccccc1)c1cnc2c(c1)N(C(=O)Cc1ccc(O)cc1)CCC2 | + | MTase-Glo counter=-6%[85.7 µM]
COc1ccc(NC(=O)Cn2nc3nc(Nc4ccc(F)cc4)ccn3c2=O)cc1F | i
CNC(=O)c1c(F)cccc1Nc1nc(Nc2cc3c(cc2OC)CCN3C(=O)CN(C)C)nc2[nH]ccc12 | i
Cn1c(=O)n(C)c2cc(S(=O)(=O)N3CCc4ccccc4C3)ccc21 | i
CN1CCC(N2CC[C@H](c3nc4ccc(C(F)(F)F)cc4[nH]3)C2)CC1 | + | MTase-Glo counter=2%[85.7 µM]
CC1=C[C@@H](CN(CC2CC2)CC2CC2)[C@H](C(C)C)C[C@H]1Cc1nc2ccncc2[nH]1 | + | MTase-Glo counter=35µM*
Cc1ccccc1Cn1nc2n(CCC(C)C)c(=O)c3ccc(C(=O)NC(C)C)cc3n2c1=O | i
NC(Cc1cccc(-c2ccccc2CP(=O)(O)O)c1)C(=O)O (stereo not given) | i
Cc1cc(N2C(=O)c3ccc(-c4ccco4)n3CC2(C)C(=O)NC2CCCC2)ccc1Br (stereo not given) | i
O=C(Nc1ccc(F)c(Cl)c1)c1cnc(-c2ccccc2)nc1-c1ccncc1 | i
CCCCNC(=O)c1cccc(-c2cc(N3CCN(C)CC3)nc(N)n2)c1 | + | MTase-Glo counter=-1%
OC1(Cn2ccnc2)CCN(Cc2ccccc2Cn2cccn2)CC1 | + | MTase-Glo counter=-1%
CC(C)CCNC(=O)C1(C)Cn2c(cc3ccccc32)C(=O)N1Cc1ccco1 (stereo not given) | i
CNc1nccc(-c2cccnc2Oc2cc(C(=O)Nc3cccc(C(F)(F)F)c3)ccc2C)n1 | i
SMILES | Methyltransferases | others
COc1ccc(-c2cc3n(n2)CC(C)(C(=O)NCc2ccccc2)N(CCCOC(C)C)C3=O)cc1 (stereo not given) | i
CCCn1c(=O)c2ccc(Cl)cc2n2c(=O)n(CC(=O)c3ccc(OC)cc3)nc12 | i
C=C(C)C(=O)OC1CC2(C)OC(=CC2=O)C(=C)CC2OC(=O)C(=C)C12 (stereo not given) | i
Nc1ncnc2c1ncn2[C@@H]1O[C@H](CO)[C@@H](O)[C@H]1O | i
COCCCN1C(=O)c2cc3ccc(OC)cc3n2CC1(C)C(=O)NC1CCCCC1 (stereo not given) | i
CC1(C(=O)NC2CCCCCC2)Cn2nc(C3CC3)cc2C(=O)N1Cc1ccccc1Cl (stereo not given) | i
COc1ccc(C(=O)NCCc2ncc(C)n2C2CC2)cn1 | i
COc1cccc(CN2C(=O)c3cc4ccccc4n3CC2(C)C(=O)NC2CCCCC2)c1OC (stereo not given) | i
O=C(CCC[C@@H]1[C@H]2CCCN3CCC[C@@H](CN1Cc1ccccc1)[C@@H]23)Nc1cccnc1 | + | MTase-Glo counter=-4%
Cc1nc2c3ccccc3n3c(CCCC(=O)N4CCN(c5ccc(F)cc5)CC4)nnc3n2n1 | i
COCCNc1cc(-c2noc([C@@H]3CCCN3CC(C)C)n2)ccn1 | + | MTase-Glo counter=-3%[85.7 µM]
CN1C(=O)C(c2ccccc2)CC12CCN(c1ccnc(N)n1)CC2 (stereo not given) | + | MTase-Glo counter=5%
COc1ccc(OC)c2c1cc1n2CC(C)(C(=O)NC2CCCCC2)N(Cc2cccc(F)c2)C1=O (stereo not given) | i
O=C(NCc1cccc(Cl)c1)c1cnc2c(c1)N(C(=O)Cc1ccc(O)cc1)CCC2 | + | MTase-Glo counter=18µM*
CC1(C(=O)NC2CCCCC2)Cn2nc(-c3cccs3)cc2C(=O)N1Cc1ccc(Cl)cc1 (stereo not given) | i
CC1CCCCC1NC(=O)C1(C)Cn2c(cc3occc32)C(=O)N1CCN(C)C1CCCCC1 (stereo not given) | i
COc1cc(N2CCC(N3CCN(C)CC3)CC2)ccc1Nc1ncc(Cl)c(Nc2ccccc2S(=O)(=O)C(C)C)n1 | +
O=C(CCn1ccc2cc(S(=O)(=O)N3CCCCC3)ccc21)NCc1ccc(Cl)cc1 | i
CCC(C)NC(=O)c1ccc2c(=O)n(CCC(C)C)c3nn(CC(N)=O)c(=O)n3c2c1 (stereo not given) | i
N#Cc1ccccc1-c1cc2c(ccn2Cc2ccncc2)c(N2CCOCC2)n1 | + | MTase-Glo counter=4%[85.7 µM]
Cc1ccc(CN2C(=O)c3ccc(-c4ccco4)n3CC2(C)C(=O)NC2CCCCCCC2)o1 (stereo not given) | i
COc1ccc(OC)c2c1cc1n2CC(C)(C(=O)NC2CCCC2)N(Cc2ccccc2)C1=O (stereo not given) | i
COc1cccc(C(=O)N2CCN(C(=O)COc3cccc(C)c3)CC2)c1OC | i
CC(=O)Nc1ccc(C(=O)NCc2nn(Cc3ccccc3)c3ccccc23)cc1 | i
CCCn1c(=O)c2cc(F)ccc2n2c(SCc3ccc(C)cc3)nnc12 | i
SMILES | Methyltransferases | others
COc1cccc(CN2C(=O)c3nc4ccccc4n3CC2(C)C(=O)NC2CCCC2)c1 (stereo not given) | i
C/C=C(\C)C(=O)OCC1OC(OCC2OC(OC3(CO)OC(CO)C(O)C3O)C(O)C(O)C2O)C(O)C(O)C1O (stereo not given) | i
CCCNc1nc2c(-c3cccc(F)c3)nnn2c2ccc(Cl)cc12 | i
CC1(C)CC[C@]2(C(=O)O)CC[C@]3(C)C(=CCC4[C@@]5(C)C[C@@H](O)[C@H](O)C(C)(C)C5CC[C@]43C)[C@@H]2[C@@H]1O (stereo not given in full) | i
COc1c2c(c(C)c3c1C(=O)OC3)O[C@@]1(C)C[C@@H](O)[C@]34O[C@](OC)(CC[C@]3(C)[C@H]1C2)OC4(C)C | i
O=C(NC1CC1)c1ccc2c(=O)nc3c(-c4ccc(Cl)cc4)n[nH]n3c2c1 | i
CCCn1c(=O)c2ccc(C(=O)NC3CCCCC3)cc2n2c(=O)n(CC(=O)NC(C)CC)nc12 (stereo not given) | i
Cc1ccc(Cn2c(=O)c3ccccc3n3c(=O)n(CC(=O)c4cccc(Cl)c4)nc23)cc1 | i
Cc1cc(N2C(=O)Cn3cccc3C2C(=O)NC2CCCC2)ccc1Br (stereo not given) | i
Cc1ccc(Cn2c(=O)c3ccccc3n3c(CCC(=O)N4CCN(c5cccc(C)c5C)CC4)nnc23)cc1 | i
Cc1ccc(NC(=O)Cn2nc3n(CC(C)C)c(=O)c4ccc(C(=O)NCC(C)C)cc4n3c2=O)c(C)c1 | i
O=C1CC(C(=O)Nc2cccc(Cl)c2)n2ncnc2N1 (stereo not given) | i
